The list is not random: actives were taken first. Their share in the collection is about 10%.
GPT2 inh: GPT2 alanine aminotransferase inhibition; Q8TD30; Potency, µM (doses to about 57.7 µM), for the others: at the top dose activity change, negative = inhibition, actives largely listed as inhibitors; AID 1671188; Recombinant GPT2, coupled pyruvate oxidase/HRP Amplex Red fluorescence; 100,000 compounds, 0.25% hits; note: nearly all actives have a fitted effect of over 60% in size
Target sequence (Q8TD30 whole entry, looked up): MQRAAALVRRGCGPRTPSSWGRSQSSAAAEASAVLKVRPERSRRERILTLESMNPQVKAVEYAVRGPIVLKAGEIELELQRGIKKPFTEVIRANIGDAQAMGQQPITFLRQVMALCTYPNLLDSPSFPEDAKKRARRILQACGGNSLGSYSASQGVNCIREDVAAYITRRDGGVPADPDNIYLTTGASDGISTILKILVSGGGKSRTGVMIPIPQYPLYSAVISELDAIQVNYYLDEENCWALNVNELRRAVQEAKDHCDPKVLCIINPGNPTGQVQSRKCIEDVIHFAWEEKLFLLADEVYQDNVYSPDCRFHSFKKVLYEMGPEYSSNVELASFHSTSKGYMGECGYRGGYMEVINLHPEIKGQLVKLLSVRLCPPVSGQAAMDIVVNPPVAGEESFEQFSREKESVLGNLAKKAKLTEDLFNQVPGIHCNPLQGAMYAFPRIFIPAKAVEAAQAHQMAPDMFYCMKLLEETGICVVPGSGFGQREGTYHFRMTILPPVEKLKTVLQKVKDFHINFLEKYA
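Recombinant GPT2 (10ng/uL) with 250uM a-KG and 2mM L-alanine, 30 min at room temperature, in HEPES pH 7.5 buffer. Pyruvate detected by pyruvate oxidase/HRP/Amplex Red fluorescence after 30 min in the dark; AOA (50uM) as positive control.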
NPR1 antag: human Npr1 receptor antagonism. HEK293 hNpr1 GloSensor cGMP, ANP-stimulated luminescence. Potency, µM (doses to about 46.3 µM), for the others: at the highest dose activity change, negative = inhibition, hits mostly inhibitors. 76,000 compounds, 1.6% hits. AID 1347048; calls by dose curve; note: nearly all actives have a fitted effect of over 60% in size
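Compound pre-incubated 30 min at room temperature on GloSensor-loaded HEK293 cells stably carrying hNpr1 and the pGS-40F cGMP biosensor. Stimulation uses hNppA at 0.1 nM final; luminescence is taken at baseline and 20 min post-agonist.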
HEK293 tox: kills HEK 293 cells | HEK 293 viability, ATP luminescence (CellTiter-Glo), 48-72 h | Potency, µM (highest dose often 115 µM), inactives show top-dose activity change, negative = cytotoxicity, usual class: inhibitors | 94,000 compounds, 6.6% hits | AID 1345083; note: nearly all actives have a fitted effect of over 60% in size
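qHTS cytotoxicity; HEK 293, 250 cells/well; compound pinned; 48 or 72 hr, 37 degree Celsius, 5% CO2, 95% humidity; CellTiter-Glo, 10 min RT; luminescence (ATP).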
FLuc inh: Photinus pyralis luciferase inhibition | P08659 | purified P. pyralis luciferase, luminescence, biochemical | Potency, µM (top dose mostly 115 µM), usual class: inhibitors | 76,000 compounds, 2.5% hits; note: nearly all actives have a fitted effect of over 65% in size
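Purified P. pyralis luciferase (10nM final) in 50mM Tris acetate pH 7.5, 10mM Mg acetate, 0.01% Tween-20, 0.05% BSA with 10uM D-luciferin and 10uM ATP. Compounds titrated qHTS. Luminescence imaged on CCD.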
3T3 cytotox: cytotoxic compounds in NIH 3T3 cells | NIH 3T3 viability, CellTiter-Glo ATP luminescence, 48-72 h | Potency, µM (highest dose often 96.7 µM), for the others: top-dose activity change, negative = cytotoxicity, usual class: inhibitors | 94,000 compounds, 4.3% hits | AID 1345082; note: nearly all actives have a fitted effect of over 55% in size
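Mouse fibroblast NIH 3T3 cells, 400 per well, received compound via pintool and were incubated for 48 or 72 hr prior to CellTiter-Glo ATP luminescence measurement.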
* = called active by the depositor; [ ] = remark or other dose. Unless noted, calls come from the whole dose curve; as a rule, active = well fitted curve in the direction sought with a large enough effect; inconclusive = small, poorly fitted or top-dose-only effect, or another doubt; inactive = no such curve, though single readings can be large; an effect the other way counts as inactive or inconclusive. % is set by controls: 0 for no effect and ±100 for the full control effect; potency is the fitted concentration of half-maximal effect.

`Cc1sc2ccn(CC(C)C)c(=O)c2c1C(=O)NCc1cc(F)cc(F)c1` gave GPT2 inh inactive, NPR1 antag 5%, HEK293 tox inconclusive, FLuc inh inactive and 3T3 cytotox inactive.
Screening COc1ccc(F)cc1-c1cccc(C(=O)NCCNC(=O)c2ccc(F)cc2)c1 returned GPT2 inh -5%, HEK293 tox 35µM* and 3T3 cytotox inconclusive.
`CCOCC1(C)COc2ccc(C(=O)Nc3cccnc3)cc2N1` (stereo unspecified) gave GPT2 inh 1%[88.5 µM], NPR1 antag 6%[70.6 µM], HEK293 tox inconclusive, FLuc inh inactive and 3T3 cytotox -14%[138 µM].
`COCCN1C(=O)c2ccccc2C(C(=O)Nc2nnc(C3CC3)s2)C12CCCC2` (stereo unspecified) gave GPT2 inh 3%, NPR1 antag 2%, HEK293 tox -12%, FLuc inh inactive and 3T3 cytotox -12%.
CC(C)NC(=O)c1ccccc1OCC1CCCN(CC2=Cc3ccccc3OC2)C1 (stereo unspecified) was read as GPT2 inh inactive, NPR1 antag -20%, HEK293 tox 35µM*, FLuc inh inactive and 3T3 cytotox inconclusive.
`COc1ccnc(N2CC[C@H](c3nnc(-c4ccc(C)cc4)o3)C2)n1` gave GPT2 inh -2%[88.5 µM], NPR1 antag -3%[70.6 µM], HEK293 tox 100µM*, FLuc inh inconclusive and 3T3 cytotox inconclusive.
CCc1noc(CC2CCOC3(CCN(S(=O)(=O)c4ccc(Cl)cc4)CC3)C2)n1 (stereo unspecified) was read as GPT2 inh 3%, NPR1 antag inconclusive, HEK293 tox inconclusive, FLuc inh inactive and 3T3 cytotox inconclusive.
CN1CCOc2c(C(=O)NCCC(N)=O)cc(-c3ccccc3O)cc21 was read as GPT2 inh -12%[88.5 µM], NPR1 antag 5%[70.6 µM], HEK293 tox -7%[172 µM], FLuc inh inactive and 3T3 cytotox inconclusive.
O=C(O)c1ccc(-c2nc3ncccc3[nH]2)cc1 was read as GPT2 inh 0%[88.5 µM], NPR1 antag 8%[70.6 µM], HEK293 tox -3%[172 µM], FLuc inh inactive and 3T3 cytotox -10%[138 µM].
For O=C(C1CCCC1)N1CC2(CCCCN2Cc2cccnc2)Cc2ccccc21 (stereo unspecified) the results were GPT2 inh -6%, HEK293 tox inconclusive and 3T3 cytotox inconclusive.
For COc1ccc(NC(=O)N[C@H]2CO[C@H]3[C@@H]2OC[C@@H]3n2cc(CC3CCCCC3)nn2)cc1 the results were GPT2 inh -5%, NPR1 antag 7%, HEK293 tox -10%, FLuc inh inactive and 3T3 cytotox -26%.
Cc1ccc(Nc2ccnc(N3CCCC3C(=O)NCC(F)F)n2)cc1 (stereo unspecified) was read as GPT2 inh inactive, HEK293 tox 40µM* and 3T3 cytotox inconclusive.
`O=C(Nc1cccc(C(F)(F)F)c1)c1nc2c(o1)CCN(Cc1cnc[nH]1)CC2` gave GPT2 inh -28%[88.5 µM], NPR1 antag -9%[70.6 µM], HEK293 tox inconclusive, FLuc inh 40µM* and 3T3 cytotox inconclusive.
`Cc1[nH]cnc1C(=O)N1CCOc2c(O)cc(-c3csc4ccccc34)cc2C1` gave GPT2 inh 5%, NPR1 antag -18%, HEK293 tox 45µM*, FLuc inh inactive and 3T3 cytotox 79µM*.
COc1cccc(CC(=O)N2CCc3nnc([C@@H]4C[C@@H](O)CN4C)n3CC2)c1 was read as GPT2 inh inactive, NPR1 antag 9%, HEK293 tox -4%, FLuc inh inactive and 3T3 cytotox inactive.
For COc1ccc(N2CC3CCC(C2)N3Cc2ccc(C#N)cc2)cc1 the results were GPT2 inh 10µM*, HEK293 tox -28% and 3T3 cytotox -21%.
O=C(c1csc(Cc2ccccc2)n1)N1CC[C@H](CO)[C@@H](O)C1 was read as GPT2 inh 0%, NPR1 antag 2%, HEK293 tox 4%, FLuc inh inactive and 3T3 cytotox inactive.
For COc1ccc2nc([C@H]3CCN(Cc4ccc(F)cc4)C3)[nH]c2c1 the results were GPT2 inh inactive, NPR1 antag -15%[70.6 µM], HEK293 tox 79µM*, FLuc inh 50µM* and 3T3 cytotox 112µM*.
`Cn1ncc2c(C(=O)NCCCNC(=O)OC(C)(C)C)cc(-c3ccccc3F)nc21` gave HEK293 tox 45µM* and 3T3 cytotox inconclusive.
`COCCn1cnc2ccc(-c3ccc4c(ccn4C)c3)nc2c1=O` gave GPT2 inh -38%[88.5 µM], NPR1 antag -7%[70.6 µM], HEK293 tox inconclusive, FLuc inh inconclusive and 3T3 cytotox 45µM*.
For CN(C)C[C@@H]1CN(S(C)(=O)=O)C[C@H]1NC(=O)c1c(F)cccc1Cl the results were GPT2 inh inactive, NPR1 antag 1%, HEK293 tox inactive, FLuc inh 40µM* and 3T3 cytotox 1%.
For COc1ncccc1-c1nc(-c2c(C)noc2C)cc2c1cc(C)n2CCN(C)C the results were GPT2 inh 4%[88.5 µM], NPR1 antag 3%[70.6 µM], HEK293 tox inconclusive, FLuc inh inactive and 3T3 cytotox 10µM*.
`O=C(NC1=N[C@@]23CO[C@H](c4ccccc4)C[C@@H]2CC(=O)[C@H]3S1)C1CC1` gave HEK293 tox inconclusive and 3T3 cytotox -20%.
`O=C(c1ccccc1OCC1CCCN(CC2=Cc3ccccc3OC2)C1)N1CCCCC1` (stereo unspecified) gave GPT2 inh 2%, NPR1 antag -17%, HEK293 tox inconclusive, FLuc inh inactive and 3T3 cytotox inconclusive.
CCn1cc(CN(C)C(=O)c2cc(-c3ccc(OC)cc3)cn2CC)c(C)n1 was read as GPT2 inh inconclusive, NPR1 antag inconclusive, HEK293 tox 35µM*, FLuc inh 40µM* and 3T3 cytotox inconclusive.
CN(Cc1cccnc1)C(=O)CCC[C@H]1NC[C@@H]2C[C@H]1CN(Cc1ccccc1)C2 was read as GPT2 inh -12%, NPR1 antag 2%, HEK293 tox 5%, FLuc inh inactive and 3T3 cytotox inactive.
O=C(NC1CCCCCC1)c1ccc2oc(-c3ccncc3)nc2c1 was read as GPT2 inh -16%, HEK293 tox 35µM* and 3T3 cytotox -24%.
`O=C(c1ccccc1)N1CCN(Cc2ccc(=O)n(CC3CC3)c2)CC1` gave GPT2 inh 0%, NPR1 antag -30%, HEK293 tox -10%, FLuc inh inactive and 3T3 cytotox -19%.

Source: PubChem BioAssay (National Center for Advancing Translational Sciences (NCATS))
